# Source: publication PMC7862700, “An all-to-all approach to the identification of sequence-specific readers for epigenetic DNA modifications on cytosine”
# How the values were obtained:
# Test in all cases: DAPPL (digital affinity profiling via proximity ligation, sequencing); 10 mM Tris-HCl pH 7.5, 50 mM NaCl, 1 mM DTT, 4% glycerol, room temperature, 30 min; GST-TFs on glutathione beads, 16-mer random dsDNA library, 0.1% formaldehyde crosslink after washing; high values mean tight binding
# FEV = molecular target: T1, FEV (Homo sapiens, UniProt Q99581 1-238); conditions: protein: recombinant; tags: N-terminal GST; dsDNA, one strand shown
# T1 sequence: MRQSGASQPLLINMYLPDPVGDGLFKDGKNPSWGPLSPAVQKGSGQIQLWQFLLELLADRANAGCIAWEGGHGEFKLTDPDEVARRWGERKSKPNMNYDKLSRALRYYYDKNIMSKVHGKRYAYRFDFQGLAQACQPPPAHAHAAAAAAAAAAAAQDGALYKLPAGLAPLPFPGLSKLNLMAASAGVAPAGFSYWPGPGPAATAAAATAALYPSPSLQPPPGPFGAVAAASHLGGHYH
# Summary of the method: (§1)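 Binding signal is each hexamer's read frequency for a factor divided by its frequency in the tag-only sample. The factors were GST-fused human transcription factors from yeast, captured on glutathione beads, DNA-barcoded and pooled with that sample. Pools were incubated with 200 nmole of a random double-stranded 16-mer DNA library in Tris/NaCl/DTT/glycerol buffer at room temperature for 30 min, then washed, crosslinked with 0.1% formaldehyde, proximity-ligated with BsaI/T4 ligase (1 h, 37 °C), PCR-amplified and sequenced on an Illumina NextSeq500.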
# ETV5 = ETV5 (Homo sapiens, UniProt P41161 1-510); conditions: protein: recombinant; tags: N-terminal GST; dsDNA, one strand shown
# Summary of the method: as §1
# HSF1 = HSF1 (Homo sapiens, UniProt Q00613 1-529); conditions: protein: recombinant; tags: N-terminal GST; chain copies: 3; dsDNA, one strand shown
# Summary of the method: as §1
# SPIC = molecular target: T2, SPIC (Homo sapiens, UniProt Q8N5J4 1-248); conditions: protein: recombinant; tags: N-terminal GST; dsDNA, one strand shown
# T2 sequence: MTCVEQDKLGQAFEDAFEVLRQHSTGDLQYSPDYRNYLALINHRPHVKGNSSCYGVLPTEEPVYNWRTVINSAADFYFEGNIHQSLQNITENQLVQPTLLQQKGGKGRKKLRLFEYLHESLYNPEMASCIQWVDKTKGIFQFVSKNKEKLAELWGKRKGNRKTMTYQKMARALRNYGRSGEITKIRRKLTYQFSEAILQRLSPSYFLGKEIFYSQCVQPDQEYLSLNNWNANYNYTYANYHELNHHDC
# Summary of the method: as §1
# ELF4 = ELF4 (Homo sapiens, UniProt Q99607 1-663); conditions: protein: recombinant; tags: N-terminal GST; dsDNA, one strand shown
# Summary of the method: as §1
# ELK4 = molecular target: T3, ELK4 (Homo sapiens, UniProt P28324-2 1-405); conditions: protein: recombinant; tags: N-terminal GST; dsDNA, one strand shown
# T3 sequence: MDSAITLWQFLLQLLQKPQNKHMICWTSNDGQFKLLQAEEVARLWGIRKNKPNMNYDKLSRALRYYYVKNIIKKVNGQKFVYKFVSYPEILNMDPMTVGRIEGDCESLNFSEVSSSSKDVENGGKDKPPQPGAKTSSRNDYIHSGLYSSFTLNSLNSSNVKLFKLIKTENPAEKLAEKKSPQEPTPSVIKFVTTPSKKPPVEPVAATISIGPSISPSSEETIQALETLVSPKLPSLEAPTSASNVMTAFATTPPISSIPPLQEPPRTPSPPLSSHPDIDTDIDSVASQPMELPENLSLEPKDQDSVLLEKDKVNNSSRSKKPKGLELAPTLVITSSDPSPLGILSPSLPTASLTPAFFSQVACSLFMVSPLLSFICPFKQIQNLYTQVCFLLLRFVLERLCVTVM
# Summary of the method: as §1
# ETV2 = molecular target: T4, ETV2 (Homo sapiens, UniProt O00321 1-342); conditions: protein: recombinant; tags: N-terminal GST; dsDNA, one strand shown
# T4 sequence: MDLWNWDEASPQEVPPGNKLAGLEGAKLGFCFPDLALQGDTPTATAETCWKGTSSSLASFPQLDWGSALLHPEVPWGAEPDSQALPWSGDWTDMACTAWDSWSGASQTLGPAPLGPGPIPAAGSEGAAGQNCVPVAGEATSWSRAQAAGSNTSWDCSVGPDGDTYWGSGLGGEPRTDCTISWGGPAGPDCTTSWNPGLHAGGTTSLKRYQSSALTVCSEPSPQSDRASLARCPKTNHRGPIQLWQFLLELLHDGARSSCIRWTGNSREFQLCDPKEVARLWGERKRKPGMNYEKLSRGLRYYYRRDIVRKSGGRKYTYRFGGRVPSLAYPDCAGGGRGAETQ
# Summary of the method: as §1
# ELF3 = molecular target: T5, ELF3 (Homo sapiens, UniProt P78545 1-371); conditions: protein: recombinant; tags: N-terminal GST; dsDNA, one strand shown
# T5 sequence: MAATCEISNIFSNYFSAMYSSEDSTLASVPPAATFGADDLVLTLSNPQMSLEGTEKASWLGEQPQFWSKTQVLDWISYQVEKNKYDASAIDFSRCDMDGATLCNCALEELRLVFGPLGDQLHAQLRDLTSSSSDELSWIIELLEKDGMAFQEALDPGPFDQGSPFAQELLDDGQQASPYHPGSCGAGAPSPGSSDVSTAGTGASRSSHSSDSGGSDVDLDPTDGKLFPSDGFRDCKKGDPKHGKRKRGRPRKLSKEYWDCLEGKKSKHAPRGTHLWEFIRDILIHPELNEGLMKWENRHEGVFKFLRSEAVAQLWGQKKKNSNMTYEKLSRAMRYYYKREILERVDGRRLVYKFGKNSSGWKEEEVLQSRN
# Summary of the method: as §1
# CRX = CRX (Homo sapiens, UniProt O43186 1-299); conditions: protein: recombinant; tags: N-terminal GST; dsDNA, one strand shown
# Summary of the method: as §1
# ETV1 = ETV1 (Homo sapiens, UniProt P50549 1-477); conditions: protein: recombinant; tags: N-terminal GST; dsDNA, one strand shown
# Summary of the method: as §1
# ERF = molecular target: T6, ERF (Homo sapiens, UniProt P50548 1-548); conditions: protein: recombinant; tags: N-terminal GST; dsDNA, one strand shown
# T6 sequence: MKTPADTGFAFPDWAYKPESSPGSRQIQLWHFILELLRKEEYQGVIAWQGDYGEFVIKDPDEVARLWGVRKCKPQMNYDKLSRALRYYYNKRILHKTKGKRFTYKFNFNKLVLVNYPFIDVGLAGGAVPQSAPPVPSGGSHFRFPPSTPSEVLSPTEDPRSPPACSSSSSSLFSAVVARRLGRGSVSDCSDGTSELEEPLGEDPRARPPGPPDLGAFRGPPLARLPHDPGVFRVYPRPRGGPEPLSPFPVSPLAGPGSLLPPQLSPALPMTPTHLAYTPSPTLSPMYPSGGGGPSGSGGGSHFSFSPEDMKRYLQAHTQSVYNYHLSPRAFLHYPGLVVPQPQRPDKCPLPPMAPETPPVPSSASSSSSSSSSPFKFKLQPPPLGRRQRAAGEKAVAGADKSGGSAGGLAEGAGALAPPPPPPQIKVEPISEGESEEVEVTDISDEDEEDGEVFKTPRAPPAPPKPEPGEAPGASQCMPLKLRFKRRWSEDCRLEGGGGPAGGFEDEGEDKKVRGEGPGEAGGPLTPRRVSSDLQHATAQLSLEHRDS
# Summary of the method: as §1
# ETV3L = molecular target: T7, ETV3L (Homo sapiens, UniProt Q6ZN32 1-361); conditions: protein: recombinant; tags: N-terminal GST; dsDNA, one strand shown
# T7 sequence: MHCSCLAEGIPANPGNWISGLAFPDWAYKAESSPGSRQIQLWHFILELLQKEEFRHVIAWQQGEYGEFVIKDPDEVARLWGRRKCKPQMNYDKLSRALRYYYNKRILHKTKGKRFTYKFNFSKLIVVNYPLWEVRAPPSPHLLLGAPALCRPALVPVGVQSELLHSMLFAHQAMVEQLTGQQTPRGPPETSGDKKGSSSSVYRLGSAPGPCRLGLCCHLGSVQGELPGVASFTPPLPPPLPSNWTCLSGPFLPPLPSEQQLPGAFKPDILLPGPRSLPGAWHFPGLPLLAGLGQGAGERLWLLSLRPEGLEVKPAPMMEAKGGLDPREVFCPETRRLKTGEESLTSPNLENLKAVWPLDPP
# Summary of the method: as §1
# ETS2 = molecular target: T8, ETS2 (Homo sapiens, UniProt P15036 1-469); conditions: protein: recombinant; tags: N-terminal GST; dsDNA, one strand shown
# T8 sequence: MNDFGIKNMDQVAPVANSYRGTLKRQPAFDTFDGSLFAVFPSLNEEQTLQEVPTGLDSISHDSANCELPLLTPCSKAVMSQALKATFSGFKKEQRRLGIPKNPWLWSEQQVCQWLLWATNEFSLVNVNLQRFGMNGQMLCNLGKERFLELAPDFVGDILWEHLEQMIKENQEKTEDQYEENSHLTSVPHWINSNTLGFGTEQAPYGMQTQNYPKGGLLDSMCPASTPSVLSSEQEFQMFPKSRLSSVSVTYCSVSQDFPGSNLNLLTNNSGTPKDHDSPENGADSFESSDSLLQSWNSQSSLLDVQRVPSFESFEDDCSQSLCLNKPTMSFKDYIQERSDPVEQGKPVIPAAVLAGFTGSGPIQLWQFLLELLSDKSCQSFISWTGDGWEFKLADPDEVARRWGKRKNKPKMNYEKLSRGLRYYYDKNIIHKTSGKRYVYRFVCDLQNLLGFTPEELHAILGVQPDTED
# Summary of the method: as §1
# SPDEF = molecular target: T9, SPDEF (Homo sapiens, UniProt O95238 1-335); conditions: protein: recombinant; tags: N-terminal GST; dsDNA, one strand shown
# T9 sequence: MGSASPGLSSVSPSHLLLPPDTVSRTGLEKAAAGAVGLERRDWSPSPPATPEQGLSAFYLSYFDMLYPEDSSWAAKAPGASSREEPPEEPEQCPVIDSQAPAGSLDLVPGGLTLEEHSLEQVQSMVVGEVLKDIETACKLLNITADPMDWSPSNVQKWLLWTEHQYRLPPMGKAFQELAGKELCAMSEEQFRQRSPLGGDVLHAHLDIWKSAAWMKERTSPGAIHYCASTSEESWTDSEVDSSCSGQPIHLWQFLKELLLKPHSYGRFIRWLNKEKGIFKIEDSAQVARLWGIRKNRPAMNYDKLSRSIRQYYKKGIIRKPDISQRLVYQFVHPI
# Summary of the method: as §1
# ETV7 = molecular target: T10, ETV7 (Homo sapiens, UniProt Q9Y603 1-341); conditions: protein: recombinant; tags: N-terminal GST; dsDNA, one strand shown
# T10 sequence: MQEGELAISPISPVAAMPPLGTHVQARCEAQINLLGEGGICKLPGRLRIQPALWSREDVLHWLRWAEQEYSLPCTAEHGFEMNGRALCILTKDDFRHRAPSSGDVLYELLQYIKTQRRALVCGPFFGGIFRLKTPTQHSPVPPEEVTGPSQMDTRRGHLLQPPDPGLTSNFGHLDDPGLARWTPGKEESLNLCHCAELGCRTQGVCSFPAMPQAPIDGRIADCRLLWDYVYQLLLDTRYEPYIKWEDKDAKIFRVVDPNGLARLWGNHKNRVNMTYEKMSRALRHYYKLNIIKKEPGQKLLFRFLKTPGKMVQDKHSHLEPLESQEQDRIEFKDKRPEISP
# Summary of the method: as §1
# ELF5 = molecular target: T11, ELF5 (Homo sapiens, UniProt Q9UKW6-2 1-255); conditions: protein: recombinant; tags: N-terminal GST; dsDNA, one strand shown
# T11 sequence: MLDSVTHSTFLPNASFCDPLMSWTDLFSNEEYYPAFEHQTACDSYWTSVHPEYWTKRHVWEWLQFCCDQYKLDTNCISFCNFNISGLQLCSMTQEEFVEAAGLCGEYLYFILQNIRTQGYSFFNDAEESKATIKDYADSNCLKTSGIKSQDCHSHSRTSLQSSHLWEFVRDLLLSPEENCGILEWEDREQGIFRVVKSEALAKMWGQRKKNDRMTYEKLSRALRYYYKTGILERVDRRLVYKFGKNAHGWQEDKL
# Summary of the method: as §1
# ETV3 = molecular target: T12, ETV3 (Homo sapiens, UniProt P41162-2 1-143); conditions: protein: recombinant; tags: N-terminal GST; dsDNA, one strand shown
# T12 sequence: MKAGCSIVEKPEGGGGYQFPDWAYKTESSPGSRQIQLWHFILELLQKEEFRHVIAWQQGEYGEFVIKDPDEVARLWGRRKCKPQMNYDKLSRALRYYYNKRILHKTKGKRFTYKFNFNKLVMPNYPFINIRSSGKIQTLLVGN
# Summary of the method: as §1
# ETV6 = ETV6 (Homo sapiens, UniProt P41212 1-452); conditions: protein: recombinant; tags: N-terminal GST; dsDNA, one strand shown
# Summary of the method: as §1
# Chain of ETV1 (P50549 whole entry): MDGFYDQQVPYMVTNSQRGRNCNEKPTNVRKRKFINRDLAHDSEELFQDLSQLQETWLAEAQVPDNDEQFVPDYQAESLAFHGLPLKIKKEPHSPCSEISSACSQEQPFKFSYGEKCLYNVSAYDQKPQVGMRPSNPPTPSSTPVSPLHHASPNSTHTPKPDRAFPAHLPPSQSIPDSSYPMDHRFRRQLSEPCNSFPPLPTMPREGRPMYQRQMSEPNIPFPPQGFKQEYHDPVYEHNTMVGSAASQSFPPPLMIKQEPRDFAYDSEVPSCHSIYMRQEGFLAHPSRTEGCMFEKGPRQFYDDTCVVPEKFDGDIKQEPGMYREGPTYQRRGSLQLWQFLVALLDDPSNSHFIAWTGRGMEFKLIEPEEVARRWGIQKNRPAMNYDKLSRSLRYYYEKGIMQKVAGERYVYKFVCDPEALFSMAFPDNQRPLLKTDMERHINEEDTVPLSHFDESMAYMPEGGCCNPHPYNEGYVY
# Chain of ELF4 (Q99607 whole entry): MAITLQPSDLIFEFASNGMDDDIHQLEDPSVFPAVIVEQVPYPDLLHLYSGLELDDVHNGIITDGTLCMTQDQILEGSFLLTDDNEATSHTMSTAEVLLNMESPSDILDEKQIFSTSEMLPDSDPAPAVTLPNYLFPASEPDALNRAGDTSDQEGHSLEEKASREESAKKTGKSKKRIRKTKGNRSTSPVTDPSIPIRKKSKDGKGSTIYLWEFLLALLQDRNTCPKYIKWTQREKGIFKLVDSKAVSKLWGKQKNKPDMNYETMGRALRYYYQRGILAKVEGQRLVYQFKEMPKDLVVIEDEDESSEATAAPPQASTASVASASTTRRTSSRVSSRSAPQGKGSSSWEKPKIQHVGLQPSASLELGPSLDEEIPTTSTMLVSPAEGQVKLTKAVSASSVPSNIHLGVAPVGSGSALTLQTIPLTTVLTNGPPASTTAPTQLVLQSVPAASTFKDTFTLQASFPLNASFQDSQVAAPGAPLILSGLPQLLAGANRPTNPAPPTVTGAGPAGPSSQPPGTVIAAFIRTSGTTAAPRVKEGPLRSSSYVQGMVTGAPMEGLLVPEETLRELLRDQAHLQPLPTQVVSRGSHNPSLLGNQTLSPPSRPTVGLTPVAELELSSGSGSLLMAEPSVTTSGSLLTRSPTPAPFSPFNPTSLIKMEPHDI
# Chain of HSF1 (Q00613 whole entry): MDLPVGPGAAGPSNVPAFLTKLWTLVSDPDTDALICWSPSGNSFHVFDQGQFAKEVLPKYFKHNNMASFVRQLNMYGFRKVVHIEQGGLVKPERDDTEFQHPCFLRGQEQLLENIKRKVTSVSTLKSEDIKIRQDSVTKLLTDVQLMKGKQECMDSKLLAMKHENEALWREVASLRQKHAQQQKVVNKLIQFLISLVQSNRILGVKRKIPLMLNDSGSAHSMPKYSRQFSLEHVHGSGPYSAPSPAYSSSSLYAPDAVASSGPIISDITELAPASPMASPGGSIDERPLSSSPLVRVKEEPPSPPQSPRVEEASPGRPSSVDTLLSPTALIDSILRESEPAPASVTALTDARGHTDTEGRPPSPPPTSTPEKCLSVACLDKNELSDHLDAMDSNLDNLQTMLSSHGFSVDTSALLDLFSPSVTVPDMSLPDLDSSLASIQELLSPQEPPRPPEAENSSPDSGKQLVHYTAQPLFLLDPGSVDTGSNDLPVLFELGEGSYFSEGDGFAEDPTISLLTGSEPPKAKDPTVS
# Chain of CRX (O43186 whole entry): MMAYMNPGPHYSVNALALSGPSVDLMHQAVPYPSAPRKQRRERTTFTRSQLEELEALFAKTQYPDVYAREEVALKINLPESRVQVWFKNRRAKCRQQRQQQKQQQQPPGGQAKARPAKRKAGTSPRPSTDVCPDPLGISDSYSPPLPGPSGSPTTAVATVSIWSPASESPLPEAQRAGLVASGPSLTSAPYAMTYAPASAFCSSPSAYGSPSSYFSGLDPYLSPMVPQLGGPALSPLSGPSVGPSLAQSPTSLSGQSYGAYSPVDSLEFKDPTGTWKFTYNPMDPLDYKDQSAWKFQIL
# Chain of ETV5 (P41161 whole entry): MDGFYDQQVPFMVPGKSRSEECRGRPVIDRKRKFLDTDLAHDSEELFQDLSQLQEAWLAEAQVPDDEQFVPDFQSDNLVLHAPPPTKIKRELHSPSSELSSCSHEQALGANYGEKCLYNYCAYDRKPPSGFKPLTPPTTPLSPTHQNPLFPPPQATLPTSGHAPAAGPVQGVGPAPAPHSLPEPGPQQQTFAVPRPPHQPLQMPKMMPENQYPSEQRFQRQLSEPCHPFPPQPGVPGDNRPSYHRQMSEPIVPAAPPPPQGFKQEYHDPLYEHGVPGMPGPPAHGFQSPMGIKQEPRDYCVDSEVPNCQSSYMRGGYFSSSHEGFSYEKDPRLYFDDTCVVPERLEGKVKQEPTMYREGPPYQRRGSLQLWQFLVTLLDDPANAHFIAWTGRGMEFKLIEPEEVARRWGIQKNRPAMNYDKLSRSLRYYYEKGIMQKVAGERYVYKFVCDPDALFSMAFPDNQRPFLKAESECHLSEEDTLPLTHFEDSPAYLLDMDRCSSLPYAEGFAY
# Chain of ETV6 (P41212 whole entry): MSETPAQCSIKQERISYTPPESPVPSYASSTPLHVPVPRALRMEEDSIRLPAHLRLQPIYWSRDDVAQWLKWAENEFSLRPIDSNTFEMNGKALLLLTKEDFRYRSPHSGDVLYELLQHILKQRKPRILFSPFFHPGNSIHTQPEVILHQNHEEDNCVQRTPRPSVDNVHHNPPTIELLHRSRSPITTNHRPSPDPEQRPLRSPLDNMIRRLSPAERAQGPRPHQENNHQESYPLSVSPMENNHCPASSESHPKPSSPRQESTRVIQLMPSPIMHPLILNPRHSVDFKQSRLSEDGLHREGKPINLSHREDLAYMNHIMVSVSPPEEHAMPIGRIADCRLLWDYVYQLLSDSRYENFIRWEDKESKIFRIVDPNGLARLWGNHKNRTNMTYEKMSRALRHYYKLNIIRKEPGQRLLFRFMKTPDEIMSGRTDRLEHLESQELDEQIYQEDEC
sequence,measurement,setting,value
TCCAAG,binding signal,FEV,"1.03 fold enrichment (6-mer frequency, TF over GST control)"
same,binding signal,ETV5,"1.07 fold enrichment (6-mer frequency, TF over GST control)"
same,binding signal,HSF1,"1.23 fold enrichment (6-mer frequency, TF over GST control)"
same,binding signal,SPIC,"1.11 fold enrichment (6-mer frequency, TF over GST control)"
same,binding signal,ELF4,"1.07 fold enrichment (6-mer frequency, TF over GST control)"
same,binding signal,ELK4,"1.04 fold enrichment (6-mer frequency, TF over GST control)"
same,binding signal,ETV2,"1.19 fold enrichment (6-mer frequency, TF over GST control)"
same,binding signal,ELF3,"1.11 fold enrichment (6-mer frequency, TF over GST control)"
same,binding signal,CRX,"1.2 fold enrichment (6-mer frequency, TF over GST control)"
same,binding signal,ETV1,"1.13 fold enrichment (6-mer frequency, TF over GST control)"
same,binding signal,ERF,"1.03 fold enrichment (6-mer frequency, TF over GST control)"
same,binding signal,ETV3L,"1.06 fold enrichment (6-mer frequency, TF over GST control)"
same,binding signal,ETS2,"1.13 fold enrichment (6-mer frequency, TF over GST control)"
same,binding signal,SPDEF,"1.17 fold enrichment (6-mer frequency, TF over GST control)"
same,binding signal,ETV7,"1.07 fold enrichment (6-mer frequency, TF over GST control)"
same,binding signal,ELF5,"1.07 fold enrichment (6-mer frequency, TF over GST control)"
same,binding signal,ETV3,"1.06 fold enrichment (6-mer frequency, TF over GST control)"
same,binding signal,ETV6,"1.03 fold enrichment (6-mer frequency, TF over GST control)"
